Measured values as given in PubChem BioAssay (NCI).
This is part of a sample that, as a whole, favours compounds with a hit. Of some 83,000 tested, about 20% had one in any assay.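 Interpretation: 100, growth as untreated; towards 0, rising growth inhibition; 0, no net growth; 0 to -100, cell death. Compounds scoring below 10 were considered active.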 Unmarked numbers belong to inactive results. Active and inactive are the calls of the source.

The molecules below were run on MOLT-4 leukemia (assay: NCI-60 one-dose screen, 48 h (100 = growth as untreated, 0 = no growth, -100 = all killed)). Conditions: 10 µM unless noted.
`CCC(c1ccccc1)C(CC)c1ccc(O)c(O)c1` (stereo unspecified) gave a growth of 73.8%. `CN1CCN(c2ccc3nc(-c4ccc5nc(-c6ccc(OCCC(C)(C)C)cc6)[nH]c5c4)[nH]c3c2)CC1` was tested, and the growth was -41.2% (active). Work on `NC(N)=Nc1ccc(S(=O)(=O)O)cc1` yielded a growth of 85.2%. Work on `O=C(/C=C/c1cc2ccccc2[nH]c1=O)/C=C/c1cc2ccccc2[nH]c1=O` yielded a growth of 31.6%. `Nc1ccc(Nc2nccc(-c3ccc4ccccc4c3)n2)cc1` gave a growth of 20.2%. Work on `C=C1CCC2C3(C)COC(c4ccc(OC)cc4Br)OC3CCC2(C)C1/C=C/C1=CCOC1=O` (stereo unspecified) yielded a growth of 55.7%. With `CCC(=O)Oc1ccc(/C(=C(\C)c2ccccc2)c2ccc(OCCN(CC)CC)cc2)cc1` the growth was 66.4%. With `NS(=O)(=O)c1ccc(-n2ncc3c(=O)[nH]c(CN4CCN(c5cc6c(cc5F)c(=O)c(C(=O)O)cn6C5CC5)CC4)nc32)cc1` the growth was 97%. For `COc1ccc(-c2nn(-c3ccccc3)cc2/C=C2\SC(=O)NC2=O)cc1`, the growth was 96.4%. `O=C(COc1cccc(/C=C2/Oc3ccccc3C2=O)c1)Nc1nccs1` showed a growth of 28.4%. `COc1cc(C(=O)/C=C/c2c(C)n([O-])c3ccc(C)cc3[n+]2=O)cc(OC)c1OC` was tested, and the growth was -30.2% (active). In the case of `CCN(CC)CC#CCOC(=O)[C@]1(C)CCC[C@@]2(C)[C@H]1CC(C=O)=C1C=C(C(C)C)CC[C@@H]12`, the growth is reported as 50.1%. With `C=C1CCC2C3(C)COC(c4ccccc4Br)OC3CCC2(C)C1C/C=C1/C(=O)OCC1OC(C)=O` (stereo unspecified) the growth was -45.5% (active). In the case of `Cn1c2ccccc2c2c3c(c4c5ccccc5n(CCCCCC#N)c4c21)C(=O)N(O)C3=O`, the growth is reported as 1.13% (active). In the case of `CC(=O)C1=C(O)C=C2Oc3c(C(=O)/C=C/c4c(Cl)cccc4Cl)c(O)c(C)c(O)c3[C@]2(C)C1=O`, the growth is reported as -33% (active). Molecule `Oc1ccc(Nc2nccc(-c3ccc4ccccc4c3)n2)cc1` has a growth of 14.8%. `COc1ccc(C(=O)/C=C/c2cc3ccccc3[nH]c2=O)cc1` showed a growth of 32.5%. `C[C@@]1(N2C(=O)OC[C@@H]2c2ccccc2)C(=O)N([C@H](CC(=O)N2CCC(N3CCCCC3)CC2)C(=O)NCc2cccc(C(F)(F)F)c2)[C@@H]1/C=C/c1ccccc1` was tested, and the growth was 10.7%. With `CCOC(=O)c1cnc2ccc(Br)cc2c1Nc1cccc(S(=O)(=O)NC)c1` the growth was 115%. For `O=c1c2c3c(sc2n2c(CCl)nnc2n1Cc1ccccc1)CCCC3`, the growth was -18.4% (active). For `COC(=O)[C@H](C(C)C)n1c(=O)c2cc(OC)c(OC)cc2c2cnc3[nH]ccc3c21`, the growth was 1.15% (active). With `CC(=O)Oc1ccc(Nc2c3ccccc3nc3ccccc23)cc1` the growth was 1.46% (active). `COc1cc(NCCCCN=C(N)NC(N)=NC(C)C)c2ncccc2c1` gave a growth of 54.1%. `CCN(CC)C12CCCCC1(C)C(C#N)(C#N)C(C#N)=C(N)O2` (stereo unspecified) showed a growth of 108%. For `COc1ccc(-c2c3c(nc4n[nH]c(-c5ccc(Cl)cc5)c24)-c2ccccc2C(=O)C3=O)cc1`, the growth was 0.0593% (active). In the case of `O=C(/C=C\c1ccc2ccccc2n1)c1cc(Cl)ccc1O`, the growth is reported as 54.2%. With `O=C1c2cc3c(cc2-c2c1c1cc(Cl)c(Cl)cc1c(=O)n2CCCn1ccnc1)OCO3` the growth was -24.9% (active). In the case of `CN(C)c1ccc(/C=C\C2=[N+](C)c3ccccc3C2(C)C)cc1`, the growth is reported as 15.7%. Molecule `COc1ccc(CCN2CC=Cn3c2nc2ccccc2c3=O)cc1` has a growth of 19%.

These molecules were tested on SR leukemia in the same assay as above. Conditions: 10 µM unless noted.
`CCC(c1ccccc1)C(CC)c1ccc(O)c(O)c1` (stereo unspecified) showed a growth of 55.3%. In the case of `CCC(=O)Oc1ccc(/C(=C(\C)c2ccccc2)c2ccc(OCCN(CC)CC)cc2)cc1`, the growth is reported as 43.9%. `NS(=O)(=O)c1ccc(-n2ncc3c(=O)[nH]c(CN4CCN(c5cc6c(cc5F)c(=O)c(C(=O)O)cn6C5CC5)CC4)nc32)cc1` was tested, and the growth was 97.2%. In the case of `O=C(COc1cccc(/C=C2/Oc3ccccc3C2=O)c1)Nc1nccs1`, the growth is reported as -53.8% (active). `COc1cc(C(=O)/C=C/c2c(C)n([O-])c3ccc(C)cc3[n+]2=O)cc(OC)c1OC` was tested, and the growth was -35.2% (active). With `CCN(CC)CC#CCOC(=O)[C@]1(C)CCC[C@@]2(C)[C@H]1CC(C=O)=C1C=C(C(C)C)CC[C@@H]12` the growth was 20.1%. With `C=C1CCC2C3(C)COC(c4ccccc4Br)OC3CCC2(C)C1C/C=C1/C(=O)OCC1OC(C)=O` (stereo unspecified) the growth was -40.9% (active). For `Cn1c2ccccc2c2c3c(c4c5ccccc5n(CCCCCC#N)c4c21)C(=O)N(O)C3=O`, the growth was 1.39% (active). In the case of `CC(=O)C1=C(O)C=C2Oc3c(C(=O)/C=C/c4c(Cl)cccc4Cl)c(O)c(C)c(O)c3[C@]2(C)C1=O`, the growth is reported as -31% (active). With `C[C@@]1(N2C(=O)OC[C@@H]2c2ccccc2)C(=O)N([C@H](CC(=O)N2CCC(N3CCCCC3)CC2)C(=O)NCc2cccc(C(F)(F)F)c2)[C@@H]1/C=C/c1ccccc1` the growth was -38.4% (active). Molecule `CCOC(=O)c1cnc2ccc(Br)cc2c1Nc1cccc(S(=O)(=O)NC)c1` has a growth of 124%. With `O=c1c2c3c(sc2n2c(CCl)nnc2n1Cc1ccccc1)CCCC3` the growth was -33.9% (active). Molecule `COc1cc(NCCCCN=C(N)NC(N)=NC(C)C)c2ncccc2c1` has a growth of 98.2%. Molecule `CCN(CC)C12CCCCC1(C)C(C#N)(C#N)C(C#N)=C(N)O2` (stereo unspecified) has a growth of 92.7%. In the case of `O=C1c2cc3c(cc2-c2c1c1cc(Cl)c(Cl)cc1c(=O)n2CCCn1ccnc1)OCO3`, the growth is reported as -13.4% (active). For `CN(C)c1ccc(/C=C\C2=[N+](C)c3ccccc3C2(C)C)cc1`, the growth was 25%. Molecule `COc1ccc(CCN2CC=Cn3c2nc2ccccc2c3=O)cc1` has a growth of 22.1%.
